Data from PubChem BioAssay AID590 (National Center for Advancing Translational Sciences (NCATS), 2007).
In all, about 59,000 compounds went through this assay and about 6,500 (11%) were called active. Inconclusive results (about 15%) are left out. No stated cut-off is given here; in the data, active means max dye-equivalent concentration above about 10 nM; inconclusive means mostly about 1.1 nM to 9.6 nM; inactive means weaker than that. The sample as a whole holds a higher share of actives than the screen did.

Assay: qHTS Assay for Spectroscopic Profiling in A350 Spectral Region
Conditions: Compound autofluorescence, 340/450 nm, Alexa 350 dye-equivalents; stronger effect = higher value
Source text: NIH Molecular Libraries Screening Centers Network [MLSCN]
NIH Chemical Genomics Center [NCGC]
Occasionally, the artifactual effect may originate from the compounds own spectral or other biophysical properties which generally tend to track its assay concentration. Pre-screening/profiling the library with respect to the compounds spectral properties should help one exclude false positives early on. While the most informative fluorescent profiling data set is obtained by performing a full excitation and emission scan of each well by using a monochromator-based plate reader, such an approach is practical only on a very limited scale as scanning each well requires long time. An alternative approach, applied here, is to perform plate reader scans using selected excitation and emission wavelength pairs to generate a multidimensional relational database that correlates compound concentration and the respective relative fluorescence intensity at a given wavelength set. A standard curve of Alexa 350 (A 350) present on each plate as six-point concentration series, was used to compute a normalized fluorescence response, termed dye-equivalent concentration, for each compound at each concentration.
NCGC Assay Protocol Summary:
100 mM Tris buffer, pH 8.0
The wells in columns 1 through 4 of a Kalypsys polypropylene 1536-well compound plate were filled with standard solutions of fluorophore corresponding to the spectral region of interest. Solutions of A 350 were placed in the following wells: I1, J1: 3 mM, I2, J2: 300 uM, I3, J3: 30 uM, I4, J4: zero (DMSO), K1, L1: 3 uM, K2, L2: […], K3, L3: 300 nM, K4, L4: zero (DMSO).
Six uL of buffer were dispensed to 1536-well Greiner black plates. Compounds and dye standards (23 nL) were transferred via Kalypsys PinTool. The plates were incubated for 15 min at room temperature, and then read on ViewLux (Perkin-Elmer) High-throughput CCD imager using 340 nm and 450 nm excitation and emission filter set.
Keywords: NIH Roadmap, MLSCN, MLI, MLSMR, qHTS, NCGC, A350, A-350, Fluorescent Profiling.
In the case of `CCOc1cc(-c2nc3cc(C)ccn3c2NCC2CCCO2)ccc1O` (stereo not drawn), the max dye-equivalent concentration is reported as 78 nM (active). For `COc1cc(C2C(C(=O)c3sc(C)nc3C)=C(O)C(=O)N2CCN(C)C)cc(OC)c1OC` (stereo not drawn), the max dye-equivalent concentration was “inactive”. With `CC1CCCCN1S(=O)(=O)c1ccc(C(=O)Nc2nnc(-c3cccs3)o2)cc1` (stereo not drawn) the max dye-equivalent concentration was “inactive”. In the case of `CCCCn1c(=S)[nH]c2ncccc2c1=O`, the max dye-equivalent concentration is reported as “inactive”. For `CC(=O)Nc1ccc(S(=O)(=O)Nc2nc3n(n2)C(c2ccccc2)CC(=O)N3)cc1` (stereo not drawn), the max dye-equivalent concentration was “inactive”. In the case of `CC1(C)Cc2ccccc2-c2nc(CN3CCOCC3)[nH]c(=O)c21`, the max dye-equivalent concentration is reported as “inactive”. For `Cc1cn(C2C=CC(CO)O2)c(=O)[nH]c1=O` (stereo not drawn), the max dye-equivalent concentration was “inactive”. In the case of `Cc1ccc(O)c(NC(=O)COc2cc(C)ccc2C)c1`, the max dye-equivalent concentration is reported as “inactive”. In the case of `CN(C)c1ccc(CNC23CN4CN(CN(C4)C2)C3)cc1`, the max dye-equivalent concentration is reported as “inactive”. For `Cc1c(C(=O)OCC(=O)N(CCC#N)c2ccccc2)oc2c1ccc1ccccc12`, the max dye-equivalent concentration was 14 nM (active). For `CC(Nc1nc(N2CCCC2)nc2ccccc12)c1ccccc1` (stereo not drawn), the max dye-equivalent concentration was 170 nM (active). In the case of `Nc1cc(=O)nc(SCc2ccccc2)n1Cc1ccco1`, the max dye-equivalent concentration is reported as “inactive”. With `OCCCNC(c1ccccc1)c1ccc(O)cc1` (stereo not drawn) the max dye-equivalent concentration was “inactive”. With `CCCCCC(=O)Nc1ccc2oc(-c3ccncc3)nc2c1` the max dye-equivalent concentration was 29 nM (active). In the case of `COc1ccc(S(=O)(=O)Nc2c(C)n(C)n(-c3ccccc3)c2=O)cc1`, the max dye-equivalent concentration is reported as “inactive”. For `C=CCn1c(N)c(C(=O)OCC(C)C)c2nc3ccccc3nc21`, the max dye-equivalent concentration was 4500 nM (active). For `Cc1cccn2c(=O)c3cc(C#N)c(=O)n(CCCN4CCOCC4)c3nc12`, the max dye-equivalent concentration was 12000 nM (active). For `Cc1ccc(-n2ncc3c(N4CCN(c5ccc(F)cc5)CC4)ncnc32)c(C)c1`, the max dye-equivalent concentration was “inactive”. For `O=C(CN1C2CCC1CC(NC(=O)C1CC1)C2)NCc1ccccc1` (stereo not drawn), the max dye-equivalent concentration was “inactive”. For `CCN(CC)C(=O)C1CCC(C)(C(=O)O)C1(C)C` (stereo not drawn), the max dye-equivalent concentration was “inactive”. In the case of `Cc1noc(C)c1CSc1nc2cc(S(=O)(=O)N3CCOCC3)ccc2o1`, the max dye-equivalent concentration is reported as “inactive”. With `O=C(NCCc1ccco1)c1nn(Cc2ccccc2)c(=O)c2ccccc12` the max dye-equivalent concentration was “inactive”. For `C=C(Br)CN1CCN(CC(=C)Br)CC1`, the max dye-equivalent concentration was “inactive”. With `Cc1ccc(S(=O)(=O)Nc2ccccc2CNc2c(C)n(C)n(-c3ccccc3)c2=O)cc1` the max dye-equivalent concentration was “inactive”. With `CC(=O)OC(C(=O)NC1CCCCC1)c1ccccc1` (stereo not drawn) the max dye-equivalent concentration was “inactive”. In the case of `CC(C)C(=O)N1c2ccccc2NC2=C(C(=O)CCC2)C1c1ccc(N(C)C)cc1` (stereo not drawn), the max dye-equivalent concentration is reported as “inactive”. With `Cc1c(C)c2c(c(C)c1O)CC[C@@](C)(CN1CCN(c3cc(N4CCCC4)nc(N4CCCC4)n3)CC1)O2` the max dye-equivalent concentration was 11 nM (active). With `O=C(Nc1cccc(-c2nnc(-c3ccccc3)o2)c1)C1CCCO1` (stereo not drawn) the max dye-equivalent concentration was “inactive”. With `Cc1ccc(NC(=O)CCN2CCc3ccccc3C2)cc1` the max dye-equivalent concentration was “inactive”. In the case of `CCOC(=O)c1cc(NC(=O)c2cccnc2)cc(C(=O)OCC)c1`, the max dye-equivalent concentration is reported as “inactive”. For `CC(=O)Nc1ccc(NS(=O)(=O)c2cc(C)sc2C)cc1`, the max dye-equivalent concentration was “inactive”. In the case of `CCOc1ccc2[nH]c(=O)c(CN(CCCO)C(C)=O)cc2c1`, the max dye-equivalent concentration is reported as 290 nM (active). With `O=C(NCc1ccco1)c1cnn2c(C(F)(F)F)cc(-c3ccco3)nc12` the max dye-equivalent concentration was 300 nM (active). For `O=C(CSc1nnc(-c2ccccc2)o1)N1CCOCC1`, the max dye-equivalent concentration was “inactive”. With `CCc1ccc(-c2nnn(Cc3nc4ccccc4s3)n2)cc1` the max dye-equivalent concentration was “inactive”. With `O=C(Nc1ccccc1)Nc1ccccc1C(=O)NCc1ccco1` the max dye-equivalent concentration was “inactive”. For `Cn1nnc(NC(=O)CSc2ncn[nH]2)n1`, the max dye-equivalent concentration was “inactive”. For `CCOC(=O)c1c(C2CC2)csc1NC(=O)CSCc1c(C)noc1C`, the max dye-equivalent concentration was “inactive”. For `Cc1ccc2nc(NC3=NCN(CCc4ccccc4)CN3)nc(C)c2c1`, the max dye-equivalent concentration was “inactive”. For `O=C(c1ccccc1-c1ccccc1)N1CCOCC1`, the max dye-equivalent concentration was “inactive”. In the case of `CCCn1c(SCC(=O)N2CCc3ccccc32)nnc1-c1ccncc1`, the max dye-equivalent concentration is reported as “inactive”. For `CCOC(=O)CSc1nc2c(c(=O)n(Cc3ccccc3Cl)c(=O)n2C)n1C`, the max dye-equivalent concentration was “inactive”. With `O=C(c1csnn1)N1CCC2(CCN(Cc3nccs3)CC2)CC1` the max dye-equivalent concentration was “inactive”. For `CC1(C)CCCC2=C1CC1C(=O)N(c3ccccc3)C(=O)C1C2` (stereo not drawn), the max dye-equivalent concentration was “inactive”. With `CN(C)CC/C=C1\c2ccccc2CSc2ccccc21` the max dye-equivalent concentration was “inactive”. With `Cn1c(=O)n(C)c2cc(C(=O)Nc3ccc4c(c3)OCO4)ccc21` the max dye-equivalent concentration was “inactive”. For `CC(C)(C)c1csc(NC2=NS(=O)(=O)c3ccccc32)n1`, the max dye-equivalent concentration was “inactive”. In the case of `Cc1cnc(CNc2ncncc2-c2ccccc2Cl)cn1`, the max dye-equivalent concentration is reported as “inactive”. In the case of `COc1ccc(C(=O)N2CCC[C@@]3(CCN(C(=O)NC(C)C)C3)C2)cc1`, the max dye-equivalent concentration is reported as “inactive”. With `CCCCC(=O)N1CC2(C)CN(C(=O)CCCC)CC(C)(C1)C2=O` the max dye-equivalent concentration was “inactive”. In the case of `COC(=O)Cc1cc(=O)n(-c2nc3ccccc3s2)[nH]1`, the max dye-equivalent concentration is reported as “inactive”. In the case of `CC1=C(C(=O)Nc2ccc(Cl)cc2)C(c2ccco2)NC(=O)N1` (stereo not drawn), the max dye-equivalent concentration is reported as “inactive”. For `Cc1nc(NCCN)c(C#N)c2c1COC(C)(C)C2`, the max dye-equivalent concentration was 16 nM (active). For `S=c1c2[nH]cnc2ncn1CCSc1ncnc2nc[nH]c12`, the max dye-equivalent concentration was “inactive”. With `CCCc1[nH]nc2c1C(c1ccc(OC)c(Cn3nc(C)c(Br)c3C)c1)C(C#N)=C(N)O2` (stereo not drawn) the max dye-equivalent concentration was “inactive”. For `Cc1cc(C)cc(OCc2nnc(SCC(=O)OC3CCCCC3)o2)c1`, the max dye-equivalent concentration was “inactive”. In the case of `COc1ccccc1N1CCN(C(=O)c2ccc(S(=O)(=O)N3CCCCC3)cc2)CC1`, the max dye-equivalent concentration is reported as “inactive”. In the case of `CCOC(=O)N1CCN(C(=O)c2ccc3nc4cc(Cl)ccc4c(=O)n3c2)CC1`, the max dye-equivalent concentration is reported as 1300 nM (active). For `Cc1cc(C(=O)CC#N)c(C)n1CC(F)(F)F`, the max dye-equivalent concentration was “inactive”. With `O=C(COc1ncnc2ccccc12)NC(=O)NCc1ccccc1` the max dye-equivalent concentration was “inactive”. With `Cn1c(=O)c2c(nc(OCc3cccnc3)n2Cc2ccccc2)n(C)c1=O` the max dye-equivalent concentration was “inactive”. With `O=C1CCCC2=C1C(c1cccs1)n1nc(SCc3ccccc3)nc1N2` (stereo not drawn) the max dye-equivalent concentration was 110 nM (active). In the case of `CCn1c(SCC(=O)NCc2ccco2)nnc1-c1ccc(N)cc1`, the max dye-equivalent concentration is reported as “inactive”. In the case of `O=C(Nc1nncs1)c1ccccc1NS(=O)(=O)c1cccs1`, the max dye-equivalent concentration is reported as 520 nM (active). In the case of `CCOc1nc(OCC)nc(-n2cc(-c3ccccc3)nn2)n1`, the max dye-equivalent concentration is reported as “inactive”. In the case of `CCCSc1nc2c(c(=O)[nH]c(=O)n2C)n1CCc1ccccc1`, the max dye-equivalent concentration is reported as “inactive”. In the case of `Cc1noc(C)c1C(=O)Nc1ccccn1`, the max dye-equivalent concentration is reported as “inactive”. For `COC(=O)c1cccc(NC(=O)CN2CCC(NC(=O)c3cc(OC)c(OC)c(OC)c3)CC2)c1`, the max dye-equivalent concentration was “inactive”.
